# Hits are enriched below; roughly 0.92% of the tested compounds scored in any of these assays.
# FadD28 FP inh – inhibitors of FadD28 bisubstrate probe binding, primary screen, biochemical, fluorescence polarization, single point. inhibition, % at 12.5 µM. AID 588549, 2011. Mycobacterium tuberculosis FadD28 fatty-acid-AMP ligase. actives 0.22% (n = 360,000); in the data active = inhibition above about 8.5%, passing the limit was not always enough; inconclusive = no clear call, values can overlap the other calls
# Mtb betalactam – beta-lactam sensitization of Mtb H37Rv, H37Rv | inhibition, % at 25 µM | M. tuberculosis H37Rv growth with meropenem, percent inhibition | actives 0.27% (n = 330,000);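 also: growth measured after seven days incubation then overnight dye step; 0% = bacteria only wells and 100% = bacteria with antibiotic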
# RecA splice inh – Mtb RecA intein splicing inhibitors, primary screen, biochemical, fluorescence, HTS; cell-free RecA intein splicing; Protein RecA (Mycobacterium tuberculosis (strain ATCC 25618 / H37Rv)), P9WHJ3; actives 0.75% (n = 290,000); inhibition, % (test concentration not listed); AID 2221, 2009; in the data active = inhibition above about 30%; inconclusive = no clear call, values can overlap the other calls;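 also: 0% = vehicle wells and 100% = reference inhibitor control wells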
# Target sequence (P9WHJ3 whole entry, looked up, canonical isoform): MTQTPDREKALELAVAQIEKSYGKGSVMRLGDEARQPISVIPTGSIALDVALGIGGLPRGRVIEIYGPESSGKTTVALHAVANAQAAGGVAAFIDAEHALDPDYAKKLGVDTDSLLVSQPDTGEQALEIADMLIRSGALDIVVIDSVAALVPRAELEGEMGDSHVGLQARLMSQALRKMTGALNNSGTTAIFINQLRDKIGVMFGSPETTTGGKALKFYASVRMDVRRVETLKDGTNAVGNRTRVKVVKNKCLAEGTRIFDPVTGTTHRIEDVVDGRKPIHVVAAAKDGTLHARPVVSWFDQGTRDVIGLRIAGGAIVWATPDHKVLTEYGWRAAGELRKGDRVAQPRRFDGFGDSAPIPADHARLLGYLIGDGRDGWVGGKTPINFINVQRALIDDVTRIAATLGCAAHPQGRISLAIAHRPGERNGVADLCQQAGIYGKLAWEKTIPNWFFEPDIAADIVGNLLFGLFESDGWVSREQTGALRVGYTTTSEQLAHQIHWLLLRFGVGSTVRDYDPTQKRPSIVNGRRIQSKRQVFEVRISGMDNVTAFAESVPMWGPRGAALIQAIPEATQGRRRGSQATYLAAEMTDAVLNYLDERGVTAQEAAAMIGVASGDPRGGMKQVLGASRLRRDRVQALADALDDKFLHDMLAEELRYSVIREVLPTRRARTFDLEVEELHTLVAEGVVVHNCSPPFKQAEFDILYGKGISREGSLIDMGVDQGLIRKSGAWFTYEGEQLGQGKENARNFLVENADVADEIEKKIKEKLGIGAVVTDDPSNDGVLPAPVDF
# UGM FP inh – M. tuberculosis UGM enzyme inhibitors, primary screen, biochemical, fluorescence polarization, single point; UDP-galactopyranose mutase (Mycobacterium tuberculosis (strain ATCC 25618 / H37Rv)), …; purified UGM, fluorescence polarization probe displacement; inhibition, % at 10 µM; actives 0.06% (n = 320,000); AID 504406, 2011; in the data active = inhibition above about 10%, passing the limit was not always enough; inconclusive = no clear call, values can overlap the other calls
# Rv3671c inh – Rv3671c serine protease inhibitors, primary screen, biochemical, fluorescence polarization, M. tuberculosis H37Rv. AID 2606, 2010. inhibition, % at 5.96 µM. actives 0.048% (n = 320,000). P9WHR9; in the data active = inhibition above about 38%;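 also: extracellular domain of Rv3671c used as enzyme; 0% = enzyme with DMSO and 100% = no enzyme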
# Mtb hypoxia inh – PubChem AID 1159583; M. tuberculosis hypoxia-regulated fluorescent reporter, fluorescence; fluorescence inhibition, % (no concentration beside the values); actives 0.1% (n = 300,000); in the data active = fluorescence inhibition mostly above about 23%, no sharp cut-off; inactive = mostly below about 17%
# GFP chromo cs – counter-screen: blocks GFP chromophore formation, dose response, counter-screen, biochemical, fluorescence, homogeneous. EC50, µM. cell-free GFP chromophore formation. actives 83% (n = 2,100). shares compounds with RecA splice inh
# Rv3671c cf – Rv3671c serine protease inhibitors, retest, confirmation, biochemical, fluorescence polarization, M. tuberculosis H37Rv; inhibition, % at 5.96 µM; shares compounds with Rv3671c inh; actives 40% (n = 140); in the data active = inhibition above about 38%
# Active calls of the source: *; ? = inconclusive; · = not tested or not shown. Unless noted, no rule for the calls is given here.
SMILES,FadD28 FP inh,Mtb betalactam,RecA splice inh,UGM FP inh,Rv3671c inh,Mtb hypoxia inh,Rv3671c cf,others
Cc1[nH]nc2c1C(c1cccc(OC(=O)N3CCOCC3)c1)C(C#N)=C(N)O2 (stereo not drawn),-4,-2,59*,1,-4,·,·,GFP chromo cs=35*
C[n+]1cccc(C(=O)NCC2CCCO2)c1 (stereo not drawn),-1,10,-2,0,7,0,·,
COc1cnc(NS(=O)(=O)c2ccc(N)cc2)nc1,-2,-1,-1,-3,85*,9,-6,
CCOC(=O)c1ccc(COC(=O)c2ccc3c(c2)-c2ccccc2C3=O)cc1,-2,9,2,0,2,-4,·,
O=[N+]([O-])c1cc(-c2nnc(Nc3ccccc3)c3ccccc23)ccc1N1CCOCC1,-1,-1,·,-1,6,-3,·,
O=C(/C=C/c1ccccc1)c1c(O)n(CCc2ccccc2)c(=O)[nH]c1=O,-4,99,9,0,-3,-3,·,
CC1CCC(C(C)C)C(OC(=O)C2=C3c4ccccc4S(=O)(=O)N3CC2)C1 (stereo not drawn),-1,1,1,0,8,·,·,
Cc1cc(C)nc(NS(=O)(=O)c2ccc(NC(=O)C(C)C)cc2)n1,-2,-1,-3,2,2,5,·,
COc1cc(OC)cc(C(=O)NCC(=O)OCC(=O)Nc2ccc3c(c2)OCO3)c1,-4,-7,1,-1,10,-7,·,
O=C(CCc1c[nH]c2ccccc12)NCCc1ccc2c(c1)OCCO2,-4,0,6,1,6,11,·,
CCCCCN1N=C(C)CC1=O,-2,12,79*,-2,-61,3,·,GFP chromo cs=13*
O=C(N/N=C/c1cc(Br)ccc1O)c1ccncc1,-8,100,2,-4,41*,·,9,
Cc1cc(C(=O)NN=Cc2cccc(OC(=O)c3ccco3)c2)n[nH]1,·,·,·,·,·,2,·,
CCOc1cc(C(c2c(C)[nH][nH]c2=O)c2c(C)[nH][nH]c2=O)ccc1O,0,3,96*,-1,-23,-1,·,GFP chromo cs=1.1*
Cc1ccc(C(=O)NNC(=O)c2ccc(NS(=O)(=O)c3cccs3)cc2)s1,2,59,21,-2,-23,4,·,
CC(C)(C)n1nnnc1CN1CCSCC1,0,-8,-5,-1,-6,8,·,
O=S(=O)(NCCCCCNS(=O)(=O)c1c(F)cccc1F)c1ccc2c(c1)OCCO2,-2,1,·,4,-5,-1,·,
Cc1sc(NC(=O)CCl)c(C(=O)c2ccccc2)c1C,-2,97,63*,2,-2,14,·,GFP chromo cs=32*
CCN(CC)C(=O)c1[nH]cnc1C(=O)NC(CCCCNC(=O)OC(C)(C)C)C(=O)OC(C)(C)C (stereo not drawn),·,·,·,·,·,-2,·,
O=Cc1ccc(OCc2ccc3c(c2)OCO3)cc1,-3,4,3,-1,3,7,·,
O=C(O)c1ccccc1C(=O)Nc1ccccc1,1,11,0,-5,1,-2,·,
COc1cc(/C=N/NC(=O)CC2(C)OCCCO2)ccc1OCc1ccccc1,-5,-4,39*,-1,-21,·,·,GFP chromo cs=3.1*
Cc1ccc2nc(-c3cccs3)oc(=O)c2c1,-2,4,32*,-1,52*,17,63*,GFP chromo cs=>38
O=C(O)c1cccc2c1NC(C(=O)O)C1CC(Sc3ccccc3[N+](=O)[O-])C(Cl)C21 (stereo not drawn),55*,-6,·,-1,50*,20,24,
CC(C)n1cc(/C=C/c2cc[n+](C)cc2)c2ccccc21,-2,·,-1,·,·,8,·,
SMILES,FadD28 FP inh,Mtb betalactam,RecA splice inh,UGM FP inh,Rv3671c inh,Mtb hypoxia inh,Rv3671c cf,others
COCCCn1c(=C(C#N)C(N)=O)sc(=Cc2ccccc2OC(F)F)c1=O,·,·,·,·,·,-3,·,
CCCCn1c(NC(=O)c2ccco2)c(S(=O)(=O)c2ccc(C)cc2)c2nc3ccccc3nc21,-1,·,57*,·,·,7,·,GFP chromo cs=?
CCN(CC)C(=O)C1c2ccccc2Oc2ccccc21,-1,-24,-3,47*,74*,·,8,
C#CCn1cc(/C=N/Nc2nc3ccccc3[nH]2)c2ccccc21,5,96,15,-3,62*,·,64*,
CC1=NN(c2ccccc2)C(=O)/C1=C/c1c(O)n(-c2ccc(F)c(Cl)c2)[nH]c1=O,·,2,50*,-2,48*,12,15,GFP chromo cs=32*
COC(=O)CC1(c2cccc3ccccc23)C(=O)c2ccccc2C1=O,-16,4,42*,0,6,·,·,GFP chromo cs=6.6*
Cc1cccc(NC(=O)c2sc3nc(-c4ccccc4)cn3c2C)n1,-5,-2,3,2,-15,9,·,
CSC[C@@H]1NC(=S)N(c2ccc(C)cc2)C1=O,0,23,1,1,91*,8,83*,
COC(=O)Cc1[nH]nc2c1C(c1cc(OC)c(OC)c(OC)c1)C(C#N)=C(N)O2 (stereo not drawn),-3,1,18,-2,40*,6,-4,
COc1cc(C(c2c(C)[nH][nH]c2=O)c2c(C)[nH][nH]c2=O)cc(Cl)c1O,-4,0,88*,-2,1,5,·,GFP chromo cs=0.74*
Cc1ccc(S(=O)(=O)/N=C2/C=C(C3C(=O)CC(C)(C)CC3=O)C(=O)c3ccccc32)cc1,0,8,85*,4,-38,·,·,GFP chromo cs=9.9*
CCN1C(=O)C(CC(=O)Nc2ccc(F)cc2)N(CCc2ccc(OC)cc2)C1=S (stereo not drawn),-3,3,9,0,51*,·,-12,
O=C(CSc1c(F)c(F)cc(F)c1F)Nc1ccc(C2SCCS2)cc1,0,3,1,1,164*,1,-5,
O=C1NS(=O)c2cc([N+](=O)[O-])cc([N+](=O)[O-])c21 (stereo not drawn),-2,4,-7,4,1,0,·,
C(=N\Nc1nc2ccccc2[nH]1)/c1cccc2nccnc12,-2,45,16,-4,19,·,·,
N#Cc1c(SCC(=O)Nc2nccs2)sc2c(O)cc(=O)[nH]c12,3,-5,·,3,-14,·,·,
Cc1cc(=O)oc2c(CN3CCCCC3)c(O)ccc12,-2,·,·,·,·,·,·,
CCCc1cc(=O)oc2cc(C)cc(OC(=O)c3ccco3)c12,-2,10,1,1,66*,19,84*,
O=C(N/N=C/c1cccnc1)c1cccc(NC(=O)c2cccc(Br)c2)c1,-4,-1,1,-1,61*,·,-125,
Cc1nn(-c2ccc(Br)cc2)c(=O)c2ccccc12,-3,-7,1,3,71*,-5,-5,
